# Laboratory results from ChEMBL document CHEMBL1961873, “Compounds: GSK PKIS; Assays: Nanosyn kinase panel” (2012).
# Several values for one entry are separate records, joined by “and”; a condition that tells them apart may be missing. Equal values may be shown once.
# Key:
# [1] = biological target: T1, Mitogen-activated protein kinase 12 (Homo sapiens) (UniProt P53778); conditions: at 1 µM;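 also: values are averaged p38gamma kinase inhibition readings, compounds tested at 1 µM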
# T1 sequence (whole entry): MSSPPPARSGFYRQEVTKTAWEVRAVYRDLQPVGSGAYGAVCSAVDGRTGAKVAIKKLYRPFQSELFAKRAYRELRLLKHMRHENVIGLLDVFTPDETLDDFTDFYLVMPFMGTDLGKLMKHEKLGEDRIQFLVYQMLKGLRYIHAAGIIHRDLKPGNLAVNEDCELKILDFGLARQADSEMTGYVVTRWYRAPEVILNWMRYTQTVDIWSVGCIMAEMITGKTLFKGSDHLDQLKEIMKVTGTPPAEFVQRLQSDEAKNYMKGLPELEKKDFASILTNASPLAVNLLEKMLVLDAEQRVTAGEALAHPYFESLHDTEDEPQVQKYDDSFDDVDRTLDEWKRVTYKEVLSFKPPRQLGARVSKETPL
# [2] = biological target: SRSF protein kinase 1 (Homo sapiens) (UniProt Q96SB4); conditions: at 0.1 µM
# Chain of SRSF protein kinase 1 (Homo sapiens) (Q96SB4 whole entry, canonical isoform): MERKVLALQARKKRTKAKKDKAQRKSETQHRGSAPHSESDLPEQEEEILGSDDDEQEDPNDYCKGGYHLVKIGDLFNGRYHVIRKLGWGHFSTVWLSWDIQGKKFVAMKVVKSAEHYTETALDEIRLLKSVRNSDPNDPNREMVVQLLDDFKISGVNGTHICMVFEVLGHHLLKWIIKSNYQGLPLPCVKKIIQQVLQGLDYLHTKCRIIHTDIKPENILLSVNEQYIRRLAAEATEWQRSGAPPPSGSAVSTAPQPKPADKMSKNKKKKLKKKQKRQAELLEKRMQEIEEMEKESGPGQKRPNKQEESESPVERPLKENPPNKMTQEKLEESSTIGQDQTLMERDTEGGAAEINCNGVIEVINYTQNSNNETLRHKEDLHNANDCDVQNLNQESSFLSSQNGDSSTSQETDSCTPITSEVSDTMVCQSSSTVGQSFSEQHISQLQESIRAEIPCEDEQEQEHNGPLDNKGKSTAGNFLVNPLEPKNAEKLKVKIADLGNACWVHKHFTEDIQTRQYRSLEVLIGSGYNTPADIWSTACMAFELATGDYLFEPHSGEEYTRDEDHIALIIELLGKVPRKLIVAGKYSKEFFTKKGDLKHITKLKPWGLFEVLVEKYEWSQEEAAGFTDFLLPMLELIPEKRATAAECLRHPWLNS
# [3] = biological target: SRSF protein kinase 1 (Homo sapiens) (UniProt Q96SB4); conditions: at 1 µM
# [4] = biological target: Phosphatidylinositol 4,5-bisphosphate 3-kinase catalytic subunit alpha isoform (Homo sapiens) (UniProt P42336); conditions: at 0.1 µM
# Chain of Phosphatidylinositol 4,5-bisphosphate 3-kinase catalytic subunit alpha isoform (Homo sapiens) (P42336 whole entry, canonical isoform): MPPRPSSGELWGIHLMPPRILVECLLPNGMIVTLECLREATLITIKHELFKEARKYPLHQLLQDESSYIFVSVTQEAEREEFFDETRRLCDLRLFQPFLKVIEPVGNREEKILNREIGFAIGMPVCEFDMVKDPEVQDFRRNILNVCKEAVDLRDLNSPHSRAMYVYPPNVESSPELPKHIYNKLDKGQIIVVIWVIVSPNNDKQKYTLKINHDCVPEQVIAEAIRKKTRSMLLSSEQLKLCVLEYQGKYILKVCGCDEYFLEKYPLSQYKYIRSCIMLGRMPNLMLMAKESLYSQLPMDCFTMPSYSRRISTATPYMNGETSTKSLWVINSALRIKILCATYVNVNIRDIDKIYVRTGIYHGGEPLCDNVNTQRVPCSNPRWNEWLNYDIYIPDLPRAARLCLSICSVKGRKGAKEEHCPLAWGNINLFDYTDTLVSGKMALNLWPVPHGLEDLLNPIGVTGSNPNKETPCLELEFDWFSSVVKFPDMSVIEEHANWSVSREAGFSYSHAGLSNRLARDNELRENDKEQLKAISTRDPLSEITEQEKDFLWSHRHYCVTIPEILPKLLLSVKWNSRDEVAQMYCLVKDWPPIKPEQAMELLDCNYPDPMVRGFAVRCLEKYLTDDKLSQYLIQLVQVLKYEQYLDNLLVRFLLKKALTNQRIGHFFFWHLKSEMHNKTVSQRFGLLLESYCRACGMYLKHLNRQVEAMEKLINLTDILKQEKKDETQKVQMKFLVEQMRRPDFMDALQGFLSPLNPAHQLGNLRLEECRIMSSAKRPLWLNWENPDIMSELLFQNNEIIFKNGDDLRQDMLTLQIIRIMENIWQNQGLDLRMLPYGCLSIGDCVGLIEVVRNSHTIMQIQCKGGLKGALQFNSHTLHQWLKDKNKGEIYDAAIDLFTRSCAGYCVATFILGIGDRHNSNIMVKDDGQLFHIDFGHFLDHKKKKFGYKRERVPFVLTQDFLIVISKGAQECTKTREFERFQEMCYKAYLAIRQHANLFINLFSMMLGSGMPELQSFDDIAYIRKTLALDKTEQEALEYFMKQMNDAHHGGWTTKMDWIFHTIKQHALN
# [5] = biological target: Phosphatidylinositol 4,5-bisphosphate 3-kinase catalytic subunit alpha isoform (Homo sapiens) (UniProt P42336); conditions: at 1 µM
# [6] = biological target: T2, Phosphatidylinositol 4,5-bisphosphate 3-kinase catalytic subunit delta isoform (Homo sapiens) (UniProt O00329); conditions: at 0.1 µM
# T2 sequence (whole entry): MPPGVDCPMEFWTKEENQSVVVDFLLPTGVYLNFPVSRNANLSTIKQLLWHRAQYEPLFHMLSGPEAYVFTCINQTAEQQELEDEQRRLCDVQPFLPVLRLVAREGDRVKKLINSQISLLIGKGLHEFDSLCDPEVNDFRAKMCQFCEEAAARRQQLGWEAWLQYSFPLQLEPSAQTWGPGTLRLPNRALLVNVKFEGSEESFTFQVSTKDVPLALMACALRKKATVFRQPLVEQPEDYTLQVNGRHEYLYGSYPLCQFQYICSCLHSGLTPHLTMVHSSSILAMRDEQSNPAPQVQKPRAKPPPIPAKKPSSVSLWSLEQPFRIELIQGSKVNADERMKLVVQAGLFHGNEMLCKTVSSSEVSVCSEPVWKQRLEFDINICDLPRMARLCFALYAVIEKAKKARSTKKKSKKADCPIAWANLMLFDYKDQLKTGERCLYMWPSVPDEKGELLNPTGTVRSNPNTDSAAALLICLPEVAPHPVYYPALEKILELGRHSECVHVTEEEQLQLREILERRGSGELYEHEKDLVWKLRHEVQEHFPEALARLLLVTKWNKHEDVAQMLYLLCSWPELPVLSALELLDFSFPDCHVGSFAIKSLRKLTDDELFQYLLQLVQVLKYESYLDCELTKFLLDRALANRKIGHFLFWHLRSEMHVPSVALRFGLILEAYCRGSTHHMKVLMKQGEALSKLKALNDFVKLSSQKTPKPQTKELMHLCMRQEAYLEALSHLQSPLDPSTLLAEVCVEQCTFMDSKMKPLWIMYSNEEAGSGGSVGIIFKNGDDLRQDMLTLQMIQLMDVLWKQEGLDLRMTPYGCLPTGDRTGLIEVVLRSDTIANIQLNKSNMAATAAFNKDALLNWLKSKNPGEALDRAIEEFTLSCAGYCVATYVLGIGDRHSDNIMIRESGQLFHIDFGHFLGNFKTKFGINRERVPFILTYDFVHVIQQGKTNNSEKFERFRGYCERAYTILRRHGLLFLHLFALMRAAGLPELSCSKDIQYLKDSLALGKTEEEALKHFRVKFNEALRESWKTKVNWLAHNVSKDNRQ
# [7] = biological target: T2, Phosphatidylinositol 4,5-bisphosphate 3-kinase catalytic subunit delta isoform (Homo sapiens); conditions: at 1 µM
# [8] = biological target: Phosphatidylinositol 4-kinase beta (Homo sapiens) (UniProt Q9UBF8); conditions: at 0.1 µM
# Chain of Phosphatidylinositol 4-kinase beta (Homo sapiens) (Q9UBF8 2-816 limits assumed): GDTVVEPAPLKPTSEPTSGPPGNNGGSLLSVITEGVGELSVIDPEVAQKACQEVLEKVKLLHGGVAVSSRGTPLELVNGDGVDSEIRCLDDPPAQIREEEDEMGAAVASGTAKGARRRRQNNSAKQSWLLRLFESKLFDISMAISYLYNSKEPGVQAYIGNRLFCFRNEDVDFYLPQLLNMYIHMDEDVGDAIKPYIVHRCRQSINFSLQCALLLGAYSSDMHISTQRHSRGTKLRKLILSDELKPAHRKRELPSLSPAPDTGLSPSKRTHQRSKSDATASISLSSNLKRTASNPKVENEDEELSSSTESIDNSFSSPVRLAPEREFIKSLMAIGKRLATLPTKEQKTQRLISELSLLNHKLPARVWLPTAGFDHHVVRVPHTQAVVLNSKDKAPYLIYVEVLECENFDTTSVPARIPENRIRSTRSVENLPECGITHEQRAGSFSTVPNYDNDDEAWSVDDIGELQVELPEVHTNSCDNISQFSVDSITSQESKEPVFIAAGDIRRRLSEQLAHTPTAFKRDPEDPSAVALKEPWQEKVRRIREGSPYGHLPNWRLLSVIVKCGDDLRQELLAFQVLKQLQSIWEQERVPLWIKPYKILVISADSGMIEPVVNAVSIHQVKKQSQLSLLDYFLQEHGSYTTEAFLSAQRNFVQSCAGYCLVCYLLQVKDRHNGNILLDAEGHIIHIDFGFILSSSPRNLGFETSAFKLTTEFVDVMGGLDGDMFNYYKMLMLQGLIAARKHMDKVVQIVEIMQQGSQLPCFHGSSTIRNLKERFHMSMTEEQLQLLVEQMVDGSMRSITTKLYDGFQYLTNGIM
# [9] = biological target: Phosphatidylinositol 4-kinase beta (Homo sapiens) (UniProt Q9UBF8); conditions: at 1 µM
# [10] = biological target: Sphingosine kinase 1 (Homo sapiens) (UniProt Q9NYA1); conditions: at 0.1 µM
# Chain of Sphingosine kinase 1 (Homo sapiens) (Q9NYA1 whole entry): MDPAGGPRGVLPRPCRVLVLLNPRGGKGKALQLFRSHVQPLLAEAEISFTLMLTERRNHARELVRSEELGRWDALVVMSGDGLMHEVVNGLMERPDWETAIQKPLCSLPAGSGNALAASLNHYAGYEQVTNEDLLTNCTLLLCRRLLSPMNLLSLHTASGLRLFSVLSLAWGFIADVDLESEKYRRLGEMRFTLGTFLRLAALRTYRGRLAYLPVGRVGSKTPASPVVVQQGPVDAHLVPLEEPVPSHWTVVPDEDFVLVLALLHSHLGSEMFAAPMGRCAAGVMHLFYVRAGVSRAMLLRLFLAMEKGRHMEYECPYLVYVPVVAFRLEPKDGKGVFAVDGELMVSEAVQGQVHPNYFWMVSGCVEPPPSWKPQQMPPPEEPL
# [11] = biological target: Sphingosine kinase 1 (Homo sapiens) (UniProt Q9NYA1); conditions: at 1 µM
# [12] = biological target: T3, Sphingosine kinase 2 (Homo sapiens) (UniProt Q9NRA0); conditions: at 0.1 µM
# T3 sequence (whole entry): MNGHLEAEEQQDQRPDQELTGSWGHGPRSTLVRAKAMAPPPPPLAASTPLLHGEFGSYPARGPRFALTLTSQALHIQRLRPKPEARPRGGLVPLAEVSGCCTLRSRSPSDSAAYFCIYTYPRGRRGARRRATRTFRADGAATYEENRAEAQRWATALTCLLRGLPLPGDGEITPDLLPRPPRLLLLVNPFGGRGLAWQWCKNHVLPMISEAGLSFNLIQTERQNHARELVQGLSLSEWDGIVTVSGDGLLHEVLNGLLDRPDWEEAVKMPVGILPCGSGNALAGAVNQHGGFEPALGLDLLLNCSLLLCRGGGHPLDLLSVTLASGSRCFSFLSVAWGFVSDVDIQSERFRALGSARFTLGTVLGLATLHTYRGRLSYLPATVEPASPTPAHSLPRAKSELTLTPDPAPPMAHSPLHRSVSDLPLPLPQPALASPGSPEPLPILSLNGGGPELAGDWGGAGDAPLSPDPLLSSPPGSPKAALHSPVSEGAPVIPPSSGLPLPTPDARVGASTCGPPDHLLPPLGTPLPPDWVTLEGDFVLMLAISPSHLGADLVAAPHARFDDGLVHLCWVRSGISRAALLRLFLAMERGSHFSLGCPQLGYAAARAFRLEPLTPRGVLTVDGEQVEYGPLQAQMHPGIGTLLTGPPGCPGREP
# [13] = biological target: T3, Sphingosine kinase 2 (Homo sapiens); conditions: at 1 µM
# [14] = biological target: Casein kinase II subunit alpha (Homo sapiens) (UniProt P68400); conditions: at 0.1 µM
# Chain of Casein kinase II subunit alpha (Homo sapiens) (P68400 whole entry, looked up): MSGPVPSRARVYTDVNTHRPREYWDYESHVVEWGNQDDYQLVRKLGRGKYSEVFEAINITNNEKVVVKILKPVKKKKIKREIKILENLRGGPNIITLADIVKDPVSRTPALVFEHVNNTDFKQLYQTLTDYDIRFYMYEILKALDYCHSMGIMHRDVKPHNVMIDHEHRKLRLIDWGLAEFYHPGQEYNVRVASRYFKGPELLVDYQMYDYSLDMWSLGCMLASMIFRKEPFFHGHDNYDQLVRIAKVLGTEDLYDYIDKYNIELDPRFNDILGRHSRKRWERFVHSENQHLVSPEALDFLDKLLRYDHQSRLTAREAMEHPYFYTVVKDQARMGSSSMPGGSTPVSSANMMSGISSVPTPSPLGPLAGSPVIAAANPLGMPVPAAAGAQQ
# [15] = biological target: Casein kinase II subunit alpha (Homo sapiens) (UniProt P68400); conditions: at 1 µM
# [16] = biological target: T4, Inhibitor of nuclear factor kappa-B kinase subunit alpha (Homo sapiens) (UniProt O15111); conditions: at 0.1 µM
# T4 sequence (whole entry): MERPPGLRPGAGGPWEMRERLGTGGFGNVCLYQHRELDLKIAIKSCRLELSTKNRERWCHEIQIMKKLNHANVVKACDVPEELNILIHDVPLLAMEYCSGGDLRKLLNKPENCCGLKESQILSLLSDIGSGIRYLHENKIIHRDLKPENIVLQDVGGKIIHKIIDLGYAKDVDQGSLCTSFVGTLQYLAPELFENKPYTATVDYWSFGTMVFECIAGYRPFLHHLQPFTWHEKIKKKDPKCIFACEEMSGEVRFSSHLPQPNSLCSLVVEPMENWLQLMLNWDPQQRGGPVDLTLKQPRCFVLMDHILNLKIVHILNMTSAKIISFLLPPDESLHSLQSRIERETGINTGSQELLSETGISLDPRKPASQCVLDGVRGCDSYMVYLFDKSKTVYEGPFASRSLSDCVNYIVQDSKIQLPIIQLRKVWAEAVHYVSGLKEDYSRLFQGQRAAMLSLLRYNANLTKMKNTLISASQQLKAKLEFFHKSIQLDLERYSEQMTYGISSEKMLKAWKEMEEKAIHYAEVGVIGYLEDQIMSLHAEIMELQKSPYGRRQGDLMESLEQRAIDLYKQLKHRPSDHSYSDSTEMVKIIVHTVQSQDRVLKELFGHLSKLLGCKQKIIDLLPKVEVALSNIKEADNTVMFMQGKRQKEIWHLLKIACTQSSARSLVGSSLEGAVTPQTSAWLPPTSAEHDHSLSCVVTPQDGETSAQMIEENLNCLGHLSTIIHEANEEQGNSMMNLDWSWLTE
# [17] = biological target: T4, Inhibitor of nuclear factor kappa-B kinase subunit alpha (Homo sapiens); conditions: at 1 µM
# [18] = biological target: T5, Inhibitor of nuclear factor kappa-B kinase subunit beta (Homo sapiens) (UniProt O14920); conditions: at 0.1 µM
# T5 sequence (whole entry): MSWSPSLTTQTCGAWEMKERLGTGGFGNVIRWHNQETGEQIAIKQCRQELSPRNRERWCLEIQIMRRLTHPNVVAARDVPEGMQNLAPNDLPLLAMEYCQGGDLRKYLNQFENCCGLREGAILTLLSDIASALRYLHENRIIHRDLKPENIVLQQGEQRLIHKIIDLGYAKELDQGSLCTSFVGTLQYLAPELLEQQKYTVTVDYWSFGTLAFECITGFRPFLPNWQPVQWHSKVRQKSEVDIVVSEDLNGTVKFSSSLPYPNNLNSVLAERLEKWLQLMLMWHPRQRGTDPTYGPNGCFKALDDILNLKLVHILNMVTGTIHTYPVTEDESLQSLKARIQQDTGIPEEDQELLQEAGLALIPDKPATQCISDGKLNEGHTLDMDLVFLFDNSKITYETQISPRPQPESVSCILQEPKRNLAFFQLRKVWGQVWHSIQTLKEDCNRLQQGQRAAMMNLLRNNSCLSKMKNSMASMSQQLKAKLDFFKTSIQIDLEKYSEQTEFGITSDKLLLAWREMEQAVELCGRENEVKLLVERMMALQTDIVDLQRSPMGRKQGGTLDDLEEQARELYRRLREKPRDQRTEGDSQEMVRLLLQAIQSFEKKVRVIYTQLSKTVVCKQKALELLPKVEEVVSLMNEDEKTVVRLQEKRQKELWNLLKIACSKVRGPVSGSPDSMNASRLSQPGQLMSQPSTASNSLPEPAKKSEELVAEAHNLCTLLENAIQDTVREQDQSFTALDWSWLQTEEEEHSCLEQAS
# [19] = biological target: T5, Inhibitor of nuclear factor kappa-B kinase subunit beta (Homo sapiens); conditions: at 1 µM
# [20] = biological target: T6, Inhibitor of nuclear factor kappa-B kinase subunit epsilon (Homo sapiens) (UniProt Q14164); conditions: at 0.1 µM;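 also: mean inhibition of IKKε reported, from the GSK PKIS dataset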
# T6 sequence (whole entry): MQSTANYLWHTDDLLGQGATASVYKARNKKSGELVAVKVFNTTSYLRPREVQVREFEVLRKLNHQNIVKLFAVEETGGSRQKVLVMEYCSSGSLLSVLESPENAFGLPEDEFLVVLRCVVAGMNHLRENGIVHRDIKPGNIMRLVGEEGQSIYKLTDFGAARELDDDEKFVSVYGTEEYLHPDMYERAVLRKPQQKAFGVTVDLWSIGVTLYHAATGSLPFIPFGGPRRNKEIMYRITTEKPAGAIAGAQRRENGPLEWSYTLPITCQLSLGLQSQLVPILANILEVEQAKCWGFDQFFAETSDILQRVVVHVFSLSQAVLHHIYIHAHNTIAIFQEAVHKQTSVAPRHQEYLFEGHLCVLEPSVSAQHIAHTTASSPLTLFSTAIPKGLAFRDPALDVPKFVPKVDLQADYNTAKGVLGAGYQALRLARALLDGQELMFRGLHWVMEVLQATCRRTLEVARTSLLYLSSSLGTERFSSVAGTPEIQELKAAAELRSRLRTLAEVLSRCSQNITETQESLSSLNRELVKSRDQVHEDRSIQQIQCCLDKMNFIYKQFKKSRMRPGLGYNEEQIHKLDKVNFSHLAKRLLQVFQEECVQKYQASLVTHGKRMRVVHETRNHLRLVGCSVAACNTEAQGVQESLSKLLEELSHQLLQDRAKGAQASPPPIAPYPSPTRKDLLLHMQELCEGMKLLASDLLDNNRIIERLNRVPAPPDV
Structure (SMILES),inhibition [1],inhibition [2],inhibition [3],inhibition [4],inhibition [5],inhibition [6],inhibition [7],inhibition [8],inhibition [9],inhibition [10],inhibition [11],inhibition [12],inhibition [13],inhibition [14],inhibition [15],inhibition [16],inhibition [17],inhibition [18],inhibition [19],inhibition [20]
Nc1nonc1-c1nc2cnccc2n1C1CC1,3.34% and 3.65%,-1.33% and -0.52%,-1.72% and -0.89%,2.95% and 6.82%,3.77% and 8%,1.84% and 8.17%,2.3% and 9.78%,0.74% and 1.33%,-6.41% and 0.29%,-1.72% and 0.56%,-2.58% and -3.16%,0.27% and 0.67%,0.49% and 1.53%,1.54% and 1.55%,1.9% and 1.11%,6.14% and 3.82%,1.6% and 3.39%,4.31% and 2.15%,1.3% and 3.29%,3.18% and 3.84%
CS(=O)(=O)Nc1ccc(-c2ccc3c(NC(=O)C4CC4)n[nH]c3c2)cc1,2.05%,-1.28%,-3.34%,2.67%,4.34%,0.92%,1.63%,-0.54%,-0.98%,2.34%,-3.21%,1.2%,0%,2.09%,0.41%,6.65%,-3.42%,3.69%,1.2%,-0.23%
COc1c(C(N)=O)cc(-c2ccc(Cl)cc2)cc1-c1ccc(S(N)(=O)=O)cc1,5.43%,-3.03%,-1.89%,4.8%,2.59%,0.32%,1.67%,0.85%,3.11%,0.56%,0.21%,-0.78%,0.28%,1.48%,3.63%,2.15%,1.32%,6.58%,4.61%,8.74%
CC1=C(C(=O)Nc2ccc3[nH]ncc3c2)C(c2ccc(F)cc2)N=C(c2ccc(C(F)(F)F)nc2)N1 (stereo not given),1.85%,-1.07%,-0.7%,2.87%,4.33%,2.9%,4.49%,4.33%,-3.27%,-0.6%,2.01%,0%,-2.07%,2.45%,2.14%,7.64%,-0.7%,2.1%,-0.37%,2.04%
